In the library only some 4.3% were active in any assay of this set; here they are far more common.
UBC13 inh: human UBC13 polyubiquitination inhibition; UBC13 polyubiquitin chain formation, TR-FRET; inhibition, % at 20 µM; 330,000 compounds, 0.47% hits; AID 485273; in the data active means inhibition above about 45%, passing the limit was not always enough
NR3A LBD binder: modulates the human NR3A ligand-binding domain; 340,000 compounds, 2.5% hits; NR3A LBD differential scanning fluorimetry, Tm shift; 0% = protein alone, 100% = glycine-bound protein; Tm shift relative to glycine control, % at 25 µM;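 active means melting temperature shift of at least 10% of the positive control shift, at one fixed dose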
dFosB act: activators of mouse delta FosB homodimer. activation, % at 25 µM. purified delta FosB, TAMRA-CDK5 oligo fluorescence polarization; percent of positive-control signal above neutral wells. AID 493131. 340,000 compounds, 0.99% hits;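 active means mean activation above about 17%, with every replicate also reaching it, limit read from the data, passing the limit was not always enough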
Target sequence (P13346 whole entry, looked up): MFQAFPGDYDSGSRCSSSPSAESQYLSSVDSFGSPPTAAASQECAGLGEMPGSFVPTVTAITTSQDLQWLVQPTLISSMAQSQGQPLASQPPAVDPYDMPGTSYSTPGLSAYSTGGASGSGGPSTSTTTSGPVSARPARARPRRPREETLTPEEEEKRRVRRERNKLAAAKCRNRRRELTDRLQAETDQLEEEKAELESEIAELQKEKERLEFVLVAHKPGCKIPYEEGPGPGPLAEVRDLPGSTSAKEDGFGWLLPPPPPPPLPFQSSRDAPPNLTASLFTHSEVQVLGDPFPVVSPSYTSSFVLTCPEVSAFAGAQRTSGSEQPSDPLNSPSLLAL
Yeast superoxide: caloric restriction mimetics inhibiting age-related superoxide in yeast; S. cerevisiae aged cells, superoxide DHE fluorescence; stronger effect = lower value; superoxide response (% of plate mean), % at 10 µM; 330,000 compounds, 0.18% hits; AID 2690;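 active means superoxide response under a set limit, about three screen SD below normal, cut at about 65% in these data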;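 further: yeast aged for seven days with compound at 30 °C before DHE staining; 100% = average MFI of all compound-treated wells on the plate with controls excluded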
NALP1 yeast inh: blocks the NALP1 inflammasome reconstituted in yeast; S. cerevisiae NALP1/ASC/caspase-1 growth, X-gal OD620, 72 h; inhibition, % at 10 µM; 280,000 compounds, 0.61% hits; AID 2071; in the data active means inhibition mostly above about 24%, no sharp cut-off; inactive means mostly below about 32%
* = called active by the depositor; / = not tested or not shown.

SMILES	UBC13 inh	NR3A LBD binder	dFosB act	Yeast superoxide	NALP1 yeast inh
COc1cc(Br)cc(/C=N/NC(=O)Cc2ccc(C(F)(F)F)cc2[N+](=O)[O-])c1O	-5	25*	12	103	19
O=C(N/N=C/c1c[nH]c2ccccc12)c1cc(Cl)ccc1O	3	36*	-6	105	15
Cc1ccccc1NC(=O)CSc1cn[nH]n1	4	-1	-2	100	9
S=C(Nc1ccc(Oc2ccc(NC(=S)NC3CCCCC3)cc2)cc1)NC1CCCCC1	-18	32*	-7	113	0
COc1ccc(NCC(O)Cn2cnc3c2c(=O)n(C)c(=O)n3C)cc1 (stereo unspecified)	5	-2	0	99	-11
Nc1ccc(C(=O)N/N=C/c2c[nH]c3ccccc23)cc1	-5	21*	-7	104	-2
COCCn1c(=NC(=O)c2cc(-c3cccs3)nc3ccccc23)sc2cc(S(N)(=O)=O)ccc21	19	28*	-20	99	25
O=C(NCc1ccncc1)Nc1cccc([N+](=O)[O-])c1	1	-6	0	92	-9
CC(=O)OC(C)(C)C1Cc2cc3ccc(=O)oc3cc2O1 (stereo unspecified)	9	-1	-3	105	21
O=C(Nc1cccnc1)c1ccc(N2CCOCC2)c([N+](=O)[O-])c1	-19	1	10	98	9
COc1ccnc2c1c(=O)n(Cc1cccc(Cl)c1)c(=O)n2C	38	-2	-4	81	13
COc1ccc2[nH]cc(CCNS(=O)(=O)c3ccc(NC(C)=O)cc3)c2c1	4	1	1	83	17
O=C(CSc1nc2ccccc2s1)Nn1cnnc1	1	-2	-10	93	24*
O=C(N/N=C/c1c[nH]c2ccccc12)C1CC1c1ccccc1 (stereo unspecified)	12	10*	-7	101	27
COc1cc(C(=O)O/N=C(\N)c2cccc([N+](=O)[O-])c2)cc(OC)c1OC	4	14*	-13	94	/
O=C(N/N=C/c1c[nH]c2ccccc12)c1ccc(Cl)cc1	5	37*	-3	114	0
CS(=O)(=O)c1ccc(-c2sc3ccccc3c2C#CCCO)cc1	45	-24	-1	101	/
c1csc(C2Nc3ccccc3-c3nc4ccccc4n32)c1 (stereo unspecified)	5	24*	-10	82	68
COc1ccc(Cl)cc1NC(=S)Nc1ccc(Cl)cn1	0	16*	-2	102	2
C[N+]1(CCC(=O)c2ccccc2)CCCCC1	-8	10*	-2	98	24
CCCCNC(=O)c1sc(=S)n2c1[nH]c(=O)c1ccc(C(=O)NCCc3ccc(OC)c(OC)c3)cc12	-16	-3	-10	92	-18
OCCNCc1cc(Br)ccc1OCc1ccccc1	-11	13*	-9	97	32
COc1ccc(C(=O)Nc2cccc(C)c2)cc1	1	17*	0	106	15
COC(=O)Nc1ccc(S(=O)(=O)N2CCC(C)CC2)cc1	8	13*	-5	93	-43
Cc1ccc(NC(=O)Nc2cccs2)cc1	8	11*	-11	105	1
SMILES	UBC13 inh	NR3A LBD binder	dFosB act	Yeast superoxide	NALP1 yeast inh
CCCCOc1ccc(C(=O)O)cc1	7	-2	4	91	20*
C=CCN(c1ccccc1)S(=O)(=O)c1cccc(C(=O)Nc2cccc(C)n2)c1	4	-1	-1	103	/
COC(=O)[C@]1(C)N[C@H](CN(C)C(C)=O)[C@@H]2C(=O)N(Cc3ccccc3)C(=O)[C@@H]21	5	4	-10	104	/
O=S(=O)(c1ccc(-c2csc(Nc3ccc(F)cc3)n2)cc1)N1CCCC1	1	24*	-1	100	13
CCC1C(C#N)=C(N)OC2=C1C(=O)CC(C)(C)C2 (stereo unspecified)	6	0	3	92	-105
CC(=O)c1c(C)oc2c1cc(NS(=O)(=O)c1ccc(C(=O)O)cc1)c1ccccc12	-8	-19	-3	113	14
CC(C)COc1ccc(-c2nn(-c3ccccc3)cc2CO)cc1	6	7	-10	83	4
CCn1c(SCC(N)=O)nnc1-c1ccc2c(c1)OCO2	4	-1	2	82	6
CC(=O)CC(C)(C)NC(C)=S	5	1	-3	99	-4
Cc1c(C(C)(C(=O)O)c2c(C)n(C)c3ccccc23)c2ccccc2n1C	-13	/	/	100	6
O=C(CSc1nc2ccccc2s1)Nc1ccc2c(c1)OCO2	-2	14*	-8	83	24

Compound activity from PubChem BioAssay.
